Laboratory results from the supplement of paper PMC11732987, “Enantioselective OTUD7B fragment discovery through chemoproteomics screening and high-throughput optimisation” (Communications Chemistry, 2025).

Columns and labels:
Experiment in all cases: log2 ratio of Biotin-Ahx-Ub-VS probe labelling (fragment/DMSO); higher = less target engagement (more negative = stronger competition), active = hit call of the paper (q ≤ 0.05, log2 ratio ≤ -1)
Conditions in all cases: compound concentration: 200 uM; treatment time: 3 h
OTUD6B = target: T1, OTUD6B (UniProt Q8N6M0)
T1 sequence (whole entry): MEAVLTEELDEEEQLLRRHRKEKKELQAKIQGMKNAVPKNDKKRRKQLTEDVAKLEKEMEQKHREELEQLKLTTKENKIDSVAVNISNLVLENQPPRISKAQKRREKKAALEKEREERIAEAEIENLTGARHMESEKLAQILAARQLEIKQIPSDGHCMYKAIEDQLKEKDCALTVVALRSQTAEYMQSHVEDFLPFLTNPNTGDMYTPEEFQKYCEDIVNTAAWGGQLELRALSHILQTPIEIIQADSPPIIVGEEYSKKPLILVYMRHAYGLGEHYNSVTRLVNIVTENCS
Outline: (§1)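 Triplicate samples of HEK293T lysate, 495 µg each, received fragment at 200 µM or vehicle for 3 h, followed by Biotin-Ahx-Ub-VS (0.5 µM final) for 1 h. After NeutrAvidin enrichment of labelled DUBs and LysC/trypsin digestion, peptides were run by diaPASEF LC-MS/MS. The values are average log2 fragment/vehicle ratios from global-median-normalised Spectronaut label-free quantities, tested by unpaired t-test on proteins having ≥2 unique peptides.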

OTUD7B = target: T2, OTUD7B (UniProt Q6GQQ9)
T2 sequence (whole entry): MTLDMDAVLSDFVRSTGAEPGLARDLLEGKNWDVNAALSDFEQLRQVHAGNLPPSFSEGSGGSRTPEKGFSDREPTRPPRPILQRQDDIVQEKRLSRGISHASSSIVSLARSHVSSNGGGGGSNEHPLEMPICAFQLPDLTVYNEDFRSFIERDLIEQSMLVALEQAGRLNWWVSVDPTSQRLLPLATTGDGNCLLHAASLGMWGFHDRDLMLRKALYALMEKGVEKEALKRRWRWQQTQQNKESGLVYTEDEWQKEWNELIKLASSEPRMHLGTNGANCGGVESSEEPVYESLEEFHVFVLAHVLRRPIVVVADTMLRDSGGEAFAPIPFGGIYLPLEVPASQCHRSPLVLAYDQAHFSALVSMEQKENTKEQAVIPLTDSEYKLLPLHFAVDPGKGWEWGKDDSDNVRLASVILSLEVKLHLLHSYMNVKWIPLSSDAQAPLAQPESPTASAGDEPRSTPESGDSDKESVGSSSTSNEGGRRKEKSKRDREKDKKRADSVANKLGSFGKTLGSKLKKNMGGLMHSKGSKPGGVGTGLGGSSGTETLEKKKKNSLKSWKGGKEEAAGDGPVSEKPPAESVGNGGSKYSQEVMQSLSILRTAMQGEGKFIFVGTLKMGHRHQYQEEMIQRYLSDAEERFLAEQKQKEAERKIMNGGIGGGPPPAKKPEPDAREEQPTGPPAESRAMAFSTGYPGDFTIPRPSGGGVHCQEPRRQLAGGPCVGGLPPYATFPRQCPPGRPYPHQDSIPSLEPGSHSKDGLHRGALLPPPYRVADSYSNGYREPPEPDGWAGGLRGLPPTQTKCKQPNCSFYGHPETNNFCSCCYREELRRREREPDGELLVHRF
Outline: as §1

PRPF8 = PRPF8 (UniProt Q6P2Q9)
Outline: as §1

PSMD7 = target: T3, PSMD7 (UniProt P51665)
T3 sequence (whole entry): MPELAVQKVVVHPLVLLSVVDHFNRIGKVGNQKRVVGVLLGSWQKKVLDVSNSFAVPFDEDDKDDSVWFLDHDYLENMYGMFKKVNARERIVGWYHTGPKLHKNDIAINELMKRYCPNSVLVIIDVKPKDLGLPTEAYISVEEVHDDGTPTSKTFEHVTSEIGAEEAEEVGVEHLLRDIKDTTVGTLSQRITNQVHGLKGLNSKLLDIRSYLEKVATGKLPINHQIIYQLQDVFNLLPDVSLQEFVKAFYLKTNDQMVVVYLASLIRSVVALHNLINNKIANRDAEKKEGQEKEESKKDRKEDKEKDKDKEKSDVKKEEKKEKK
Outline: as §1

UCHL1 = UCHL1 (UniProt P09936)
Sequence of UCHL1 (P09936 whole entry, looked up): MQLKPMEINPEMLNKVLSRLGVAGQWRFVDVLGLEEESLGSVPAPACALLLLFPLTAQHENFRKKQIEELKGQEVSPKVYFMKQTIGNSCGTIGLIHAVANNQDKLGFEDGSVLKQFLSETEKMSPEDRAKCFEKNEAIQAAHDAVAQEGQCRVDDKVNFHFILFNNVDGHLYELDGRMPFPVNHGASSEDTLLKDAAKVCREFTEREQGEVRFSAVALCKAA
Outline: as §1

UCHL3 = target: T4, UCHL3 (UniProt P15374)
T4 sequence (whole entry): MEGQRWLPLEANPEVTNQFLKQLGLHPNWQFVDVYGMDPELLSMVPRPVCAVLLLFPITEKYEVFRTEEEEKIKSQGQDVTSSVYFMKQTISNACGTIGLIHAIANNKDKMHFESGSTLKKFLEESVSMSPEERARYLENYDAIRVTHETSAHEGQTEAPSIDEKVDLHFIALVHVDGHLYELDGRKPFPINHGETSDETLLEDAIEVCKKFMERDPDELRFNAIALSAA
Outline: as §1

UCHL5 = target: T5, UCHL5 (UniProt Q9Y5K5)
T5 sequence (whole entry): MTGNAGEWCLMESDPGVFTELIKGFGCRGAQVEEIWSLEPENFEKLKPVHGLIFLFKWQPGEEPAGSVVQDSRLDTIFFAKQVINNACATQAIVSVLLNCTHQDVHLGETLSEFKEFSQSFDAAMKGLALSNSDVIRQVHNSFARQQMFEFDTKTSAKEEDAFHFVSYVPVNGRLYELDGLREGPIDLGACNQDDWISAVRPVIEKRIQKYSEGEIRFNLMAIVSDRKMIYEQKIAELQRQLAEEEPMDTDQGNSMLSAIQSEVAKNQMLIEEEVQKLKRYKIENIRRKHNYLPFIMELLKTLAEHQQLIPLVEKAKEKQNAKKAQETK
Outline: as §1

USP10 = USP10 (UniProt Q14694)
Sequence of USP10 (Q14694 whole entry): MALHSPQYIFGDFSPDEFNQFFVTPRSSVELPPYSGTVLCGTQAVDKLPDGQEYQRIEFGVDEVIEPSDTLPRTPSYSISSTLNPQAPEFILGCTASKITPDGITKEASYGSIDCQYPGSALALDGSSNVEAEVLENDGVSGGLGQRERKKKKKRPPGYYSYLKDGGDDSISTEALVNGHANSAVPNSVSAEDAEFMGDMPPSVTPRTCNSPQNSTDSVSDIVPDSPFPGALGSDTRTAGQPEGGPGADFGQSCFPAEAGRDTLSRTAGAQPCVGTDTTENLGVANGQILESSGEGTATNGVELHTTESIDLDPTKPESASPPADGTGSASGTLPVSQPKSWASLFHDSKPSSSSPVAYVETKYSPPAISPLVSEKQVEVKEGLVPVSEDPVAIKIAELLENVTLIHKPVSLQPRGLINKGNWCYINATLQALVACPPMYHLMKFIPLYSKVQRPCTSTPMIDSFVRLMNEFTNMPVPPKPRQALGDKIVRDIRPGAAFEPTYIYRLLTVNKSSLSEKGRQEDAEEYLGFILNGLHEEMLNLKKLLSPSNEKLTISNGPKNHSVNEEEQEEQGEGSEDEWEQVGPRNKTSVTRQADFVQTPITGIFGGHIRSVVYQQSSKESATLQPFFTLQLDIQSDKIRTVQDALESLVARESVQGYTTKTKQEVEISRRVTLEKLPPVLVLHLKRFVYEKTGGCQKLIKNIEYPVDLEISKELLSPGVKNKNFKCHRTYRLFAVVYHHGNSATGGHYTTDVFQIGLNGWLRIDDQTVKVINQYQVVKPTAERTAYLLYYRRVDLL
Outline: as §1

USP15 = target: T6, USP15 (UniProt Q9Y4E8)
T6 sequence (whole entry): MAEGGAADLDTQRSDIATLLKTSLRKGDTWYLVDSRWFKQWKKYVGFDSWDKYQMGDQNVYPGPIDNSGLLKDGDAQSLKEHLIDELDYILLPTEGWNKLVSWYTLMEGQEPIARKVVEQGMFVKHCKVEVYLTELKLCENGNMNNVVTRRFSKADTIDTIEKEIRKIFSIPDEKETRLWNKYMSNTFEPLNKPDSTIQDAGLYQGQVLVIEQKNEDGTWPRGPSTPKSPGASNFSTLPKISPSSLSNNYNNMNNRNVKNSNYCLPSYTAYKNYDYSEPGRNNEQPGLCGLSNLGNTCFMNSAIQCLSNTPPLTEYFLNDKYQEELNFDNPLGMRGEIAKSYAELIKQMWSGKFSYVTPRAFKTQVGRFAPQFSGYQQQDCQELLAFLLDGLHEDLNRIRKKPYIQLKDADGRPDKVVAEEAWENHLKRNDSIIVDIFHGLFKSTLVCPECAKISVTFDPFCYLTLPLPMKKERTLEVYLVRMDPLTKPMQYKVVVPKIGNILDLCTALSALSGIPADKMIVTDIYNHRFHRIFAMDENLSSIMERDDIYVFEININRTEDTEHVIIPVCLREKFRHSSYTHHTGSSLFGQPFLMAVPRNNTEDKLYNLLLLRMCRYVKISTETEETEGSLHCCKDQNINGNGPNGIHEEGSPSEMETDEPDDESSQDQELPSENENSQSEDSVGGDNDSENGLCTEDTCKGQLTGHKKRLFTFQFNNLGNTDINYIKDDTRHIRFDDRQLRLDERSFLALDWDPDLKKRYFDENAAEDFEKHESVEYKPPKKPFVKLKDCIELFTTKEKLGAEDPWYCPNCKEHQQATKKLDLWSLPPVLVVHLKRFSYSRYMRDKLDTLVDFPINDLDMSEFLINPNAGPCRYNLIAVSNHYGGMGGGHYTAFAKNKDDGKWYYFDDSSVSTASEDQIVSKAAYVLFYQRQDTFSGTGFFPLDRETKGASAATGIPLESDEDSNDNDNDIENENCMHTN
Outline: as §1

USP16 = USP16 (UniProt Q9Y5T5)
Sequence of USP16 (Q9Y5T5 whole entry, looked up): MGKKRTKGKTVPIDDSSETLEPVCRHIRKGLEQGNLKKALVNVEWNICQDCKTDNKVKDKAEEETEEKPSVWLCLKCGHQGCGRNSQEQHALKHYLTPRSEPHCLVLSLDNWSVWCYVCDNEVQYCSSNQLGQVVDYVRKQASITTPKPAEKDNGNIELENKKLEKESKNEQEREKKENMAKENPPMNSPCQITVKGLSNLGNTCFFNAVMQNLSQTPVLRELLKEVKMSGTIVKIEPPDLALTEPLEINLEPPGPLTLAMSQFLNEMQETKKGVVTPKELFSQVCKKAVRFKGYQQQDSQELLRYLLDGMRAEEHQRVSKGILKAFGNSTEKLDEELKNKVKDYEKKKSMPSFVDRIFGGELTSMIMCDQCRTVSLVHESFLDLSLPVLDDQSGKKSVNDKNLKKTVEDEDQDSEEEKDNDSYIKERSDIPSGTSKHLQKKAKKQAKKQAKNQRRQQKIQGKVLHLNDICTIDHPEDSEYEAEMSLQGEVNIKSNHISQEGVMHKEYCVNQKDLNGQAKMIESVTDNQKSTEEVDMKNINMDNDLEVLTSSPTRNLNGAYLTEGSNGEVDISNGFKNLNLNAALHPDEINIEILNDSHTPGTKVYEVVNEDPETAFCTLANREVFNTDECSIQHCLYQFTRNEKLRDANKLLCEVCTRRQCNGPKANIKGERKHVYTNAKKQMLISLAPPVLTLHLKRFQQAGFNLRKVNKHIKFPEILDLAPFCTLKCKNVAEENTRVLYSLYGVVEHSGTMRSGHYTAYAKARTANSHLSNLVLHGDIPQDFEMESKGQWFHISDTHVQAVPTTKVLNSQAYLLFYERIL
Outline: as §1

Measured: log2 ratio of Biotin-Ahx-Ub-VS probe labelling

CS(=O)(=O)N1CCCN(C(=O)CCl)CC1
inactive: OTUD6B -0.512 | OTUD7B -0.631 | PRPF8 -0.104 | PSMD7 -0.148 | UCHL3 0.112 | UCHL5 -0.235 | USP10 -0.0225 | USP15 -0.193 | USP16 0.245
active: UCHL1 -1.95
